The record followed here is PubChem BioAssay AID624297 (National Center for Advancing Translational Sciences (NCATS), 2012).

“And” between values parts separate entries of the source, which are not always exact repeats. Identical values can stand only once. The campaign covered roughly 340,000 compounds. About 6,200 (1.8%) were called active. Inconclusive results (about 10%) are left out. The call rests on the fitted dose curve; in most records, active means well fitted activation curve with a large enough effect; inconclusive means small, poorly fitted or top-dose-only effect; inactive means no such curve, though single readings can be large or run the other way. What follows is part of a selection rich in actives, with near analogues and random picks from the rest. Some compounds were tested as several samples or in several runs, with calls that do not always agree.
Potency means the concentration at half of the fitted maximal effect.

This experiment is described as follows: A quantitative high throughput screen for small molecules that induce DNA re-replication in SW480 colon adenocarcinoma cells. Further: nearly all actives have a fitted effect of over 55% in size. On re-replication activation: % of control where 0% means no effect. The settings on record: Hoechst DNA content imaging, 48 h; series mostly up to 46.1 µM; re-replication activation: at the top concentration. In a few lines:
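Compounds, transferred as 23 nL by pin tool, were incubated with cells for 48 hr; DNA content per nucleus was then quantified by Hoechst staining and fluorescence plate imaging.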
Consider `CC1CCCCC1NC(=O)COc1ccc(C#N)cc1` (stereo not drawn), for which the “re-replication activation” value was 13.5% (inactive).
As to `CCOC(=O)CSC1=C(C#N)C(c2sccc2C)CC(=O)N1` (stereo not drawn), the Potency is 5.01 µM (active).
As for `CC(C(=O)NC1CCCC1)N(c1ccc(Oc2ccccc2)cc1)S(C)(=O)=O` (stereo not drawn), the “re-replication activation” value was 11.2% (inactive).
For the molecule `COc1ccc(NC(=O)CSc2nc3ccccc3c(=O)n2C)cc1`, the “re-replication activation” value is -4.2% (inactive).
Consider `O=C(Cc1ccc(NC(=O)C2CCCN(C(=O)CCc3ccccc3)C2)cc1)Nc1ccc(C(=O)N2CCOCC2)cc1` (stereo not drawn), for which the re-replication activation is -31.4% [at 9.22 µM] (inactive).
As to `CC(C)c1nccn1S(=O)(=O)c1cc([N+](=O)[O-])ccc1Cl`, the “re-replication activation” value was -7.61% (inactive).
In the case of `CCOc1ccccc1CNS(=O)(=O)c1cc(-c2cc(C)no2)ccc1C`, the “re-replication activation” value was -18.6% (inactive).
Consider `COc1ccc(CS(=O)/C(Cl)=C(/Cl)C(=O)Nc2ccc(OC)nc2)cc1` (stereo not drawn), for which the Potency is 0.259 µM (active).
With `C[C@@H]1NS(=O)(=O)c2cc(Cl)ccc2O[C@@H]1c1ccccc1`, the “re-replication activation” value is 7.03% (inactive).
Take `O=C1C(Cl)=C(Oc2ccccc2)C(=O)c2ccccc21`: the Potency was 2.06 µM (active).
With `COc1ccccc1N1CCN(C(=O)c2ccc(Cl)c(S(=O)(=O)N3CCCC3)c2)CC1`, the “re-replication activation” value was 3.04% (inactive).
As to `CCCNC(=S)NC1CC2CCCC(C1)N2CC(C)C` (stereo not drawn), the Potency is 20.6 µM (active).
As to `Cc1ccc(S(=O)(=O)N2CCN(C(=O)CN3C(=O)NC(C)(c4ccc(Cl)cc4)C3=O)CC2)c(C)c1` (stereo not drawn), the “re-replication activation” value was 9.81% (inactive).
Regarding `O=C1C=C(c2ccc(Cl)cc2)C(=O)N1Nc1ccccc1`, the Potency was 6.51 µM (active).
For `CCc1ccc(NC(=O)Cn2nnc(C(=O)NCc3ccc(OC)cc3)c2N)cc1`, the “re-replication activation” value was -17.6% (inactive).
As for `COc1ccc(CCNC(=O)C(=O)NCC2CCCN2S(=O)(=O)c2cccs2)cc1OC` (stereo not drawn), the “re-replication activation” value is -2.6% (inactive).
Same read-out and setting: the same measure for `COc1ccccc1-n1c(CNC(=O)c2ccccc2)nnc1SCC(=O)Nc1nnc(C)s1`: -1.1% (inactive).
Turning to `Cc1nc2ccc(NC(=O)c3cccc(S(=O)(=O)N4CCOCC4)c3)cc2s1`, the “re-replication activation” value was 3.07% (inactive).
Still for that read-out and setting: the same measure for `Nc1nnc2c(C(F)(F)F)nc3ccccc3n12`: 6.87% (inactive); for `COCC(=O)N(C)[C@H]1C[C@H]2c3cc(Oc4ccccc4C)ccc3CCN2C(=O)[C@H]1[C@H](C)O`: -7.86% (inactive).
As to `CC(C)(C)OC(=O)NNc1c2ccccc2nc2ccccc12`, the “re-replication activation” value was 18.8% (inactive).
On to `O=C(NCc1ccccc1)c1cccc(NC(=O)C2CCCCC2)c1`, for which the re-replication activation is -9.55% [at 9.22 µM] (inactive).
`COc1cc(/C=C2\Oc3ccc(C#Cc4ccc(O)cc4)cc3C2=O)cc(OC)c1`: the “re-replication activation” value is -3.34% (inactive).
Turning to `Nc1nonc1-n1nnc(C(=O)N/N=C/c2cc(Br)ccc2O)c1CSC1=NCCS1`, the Potency is 13 µM (active).
Consider `Cc1cc(C)nc(N/N=C/c2ccncc2)n1`, for which the “re-replication activation” value was -5.1% (inactive).
Take `COc1ccc(-c2c(-c3ccc(OC)cc3O)nc(C)nc2C(F)(F)F)cc1`: the “re-replication activation” value is -1.41% (inactive).
On the same count and under the same terms, the same measure for `CN(C(=O)c1ccc(NC(=O)Cc2cccc(NC(=O)C3CCN(C(=O)c4ccccc4)CC3)c2)cc1)C1CC1`: -22.3% [at 9.22 µM] (inactive); for `Cc1ccc(C(=O)Nc2ccccc2-c2ccccc2)cc1S(=O)(=O)Nc1ccccc1`: -9.69% (inactive).
In the case of `COc1ccc(CCC(=O)Nc2ccc(Cl)c(S(=O)(=O)N3CCOCC3)c2)cc1OC`, the “re-replication activation” value was 0.713% (inactive).
On the same count and under the same terms, the same measure for `CCNC(=O)c1ccc(OCC(=O)Nc2ccc(F)cc2)c(OC)c1`: -4.04% (inactive).
In the case of `O=C(OCCOc1ccccc1F)c1cc(S(=O)(=O)N2CCOCC2)ccc1F`, the “re-replication activation” value was -0.079% (inactive).
Turning to `COC(=O)Cc1csc(/N=C/c2c(O)n(-c3cccc(C(F)(F)F)c3)c(=O)c3ccccc23)n1`, the Potency result is “inactive and 11.6 µM (active)”.
Take `O=C(/C(=C/c1cccc(Cl)c1)c1nc2ccccc2[nH]1)c1ccccc1`: the Potency was 18.4 µM (active).
For `Cc1cc(C(=O)N/N=C/c2ccc(N3CCOCC3)cc2)c(C)o1`, the “re-replication activation” value was 8.47% (inactive).
Take `Cc1cccc(N(C)C(=O)c2cc3c(=O)[nH]c4ccc(C)cc4c3s2)c1`: the Potency is 9.2 µM (active).
Regarding `COC(=O)C1CCN(C(=O)COC(=O)c2cc(S(=O)(=O)N3CCOCC3)ccc2C)CC1`, the “re-replication activation” value is -0.243% (inactive).
With `Cc1cc(C(=O)CCC(=O)NNC(=O)c2ccccc2O)c(C)s1`, the “re-replication activation” value is 3.5% (inactive).
For the molecule `COc1ccc(C(CNC(=O)c2cccc(S(=O)(=O)Nc3ccc(Br)cc3)c2)N(C)C)cc1` (stereo not drawn), the “re-replication activation” value is 6.62% (inactive).
The same measure, in the same setting: the same measure for `COc1ccc(S(=O)(=O)N2CCC(C(=O)NCc3ccco3)CC2)cc1C`: 7.9% (inactive).
For `O=[N+]([O-])c1cccc2ncccc12`, the “re-replication activation” value was -2.67% (inactive).
Take `NNC(=O)c1ccc(Cl)cc1Cl`: the “re-replication activation” value is 0.838% (inactive).
For `CC(=O)Nc1ccc(S(=O)(=O)Nc2ccc(N3CCCCC3)cc2)cc1`, the “re-replication activation” value was 4.81% (inactive).
On to `COc1ccccc1NS(=O)(=O)c1ccc(C)c(C(=O)NNC(=O)c2csc(N3CCOCC3)n2)c1`, for which the “re-replication activation” value is 2.11% (inactive).
With `CC(=O)Nc1ccc(NC(=O)COc2ncnc3ccccc23)cc1`, the “re-replication activation” value was -0.239% (inactive).
With `O=C1NC(c2ccccc2)Cc2ccncc21` (stereo not drawn), the “re-replication activation” value is -3.42% (inactive).
Turning to `COc1ccc(CCNC(=O)COC(=O)c2ncc(Cl)c(Cl)c2Cl)cc1OC`, the “re-replication activation” value is 5.84% (inactive).
The same measure, in the same setting: the result for `CCOc1ccc2nc(NC(=O)CSc3nc4c(c(=O)n(C)c(=O)n4C)n3CC)sc2c1` reads -4.89% (inactive).
In the case of `CC1(C)CC(=O)C(C2c3ccccc3S(=O)(=O)c3ccccc32)C(=O)C1`, the Potency is 4.11 µM (active).
